Experimental findings from PubChem BioAssay (NCATS) are described below.

The subject of one assay is MCC-26. Description: qHTS assay to identify novel small-molecules to repurpose for Merkel cell carcinoma treatment (AID 1296009). Note: nearly all actives have a fitted effect of over 60% in size. Conditions: MCC and control cell lines, CellTiter-Glo viability, 72 h; series mostly up to 46 µM. A digest of the protocol:
(§1)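 72 hr, 37 degree celsius; NPC 8-pt / MIPE 11-pt dose response; compound pinned in DMSO; CellTiter-Glo, 10 min RT, luminescence; normalized to no-cell and DMSO controls.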
On the technique in general: In qHTS, concentration-response curves come from the screen itself.

The test system of a further assay is C33A. The experiment in a line: Primary qHTS to identify gynecologic anti-cancer compounds using libraries of approved drugs and bioactive compounds (AID 1345084). Note: nearly all actives have a fitted effect of over 55% in size. Conditions: Gynecologic cancer cell panel viability, ATPlite luminescence, 48 h; series mostly up to 57.5 µM. A digest of the protocol: (§2)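 48 h compound exposure at 37 C, 5% CO2; five-point qHTS. ATPlite luminescence readout of cell ATP.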

The next assay has as its system CAOV3. The description is as above. Conditions: Gynecologic cancer cell panel viability, ATPlite luminescence, 48 h; series mostly up to 57.5 µM. In a few lines:
as §2
In general terms: ATP-based viability assays read luminescence as a measure of living cells.

The next assay relates to CASKI. Described as above. Conditions: Gynecologic cancer cell panel viability, ATPlite luminescence, 48 h; series mostly up to 57.5 µM. In a few lines:
as §2

The next assay concerns Es-2. The description is as above. Conditions: Gynecologic cancer cell panel viability, ATPlite luminescence, 48 h; series mostly up to 57.5 µM. In a few lines:
as §2

In the next assay the test system is Hek293T. The description is as above. Conditions: Gynecologic cancer cell panel viability, ATPlite luminescence, 48 h, control line for the selectivity index; series mostly up to 57.5 µM. In a few lines: as §2
The subject of the next assay is SKOV3. The assay is described as above. Conditions: Gynecologic cancer cell panel viability, ATPlite luminescence, 48 h; series mostly up to 57.5 µM. In a few lines:
as §2

Assay [1] is described as follows: Drug repurposing screens with cells derived from glioblastoma tumor samples (AID 1345199). Note: nearly all actives have a fitted effect of over 40% in size. Conditions: GBM patient neurospheres viability, ATP luminescence, 48 h. In a few lines:
(§3)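 Four patient lines of CD133+ GBM neurospheres were screened at several concentrations; hits were retested in those lines plus three slower-growing GBM lines, using 48-hour treatment and ATP-based viability.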

The subject of another assay is MKL-1. Description: qHTS assay to identify novel small-molecules to repurpose for Merkel cell carcinoma treatment (AID 1296009). Note: nearly all actives have a fitted effect of over 60% in size. Conditions: MCC and control cell lines, CellTiter-Glo viability, 72 h; series mostly up to 46 µM. In a few lines:
as §1

The test system of a further assay is MKL-2. The description is as above. Conditions: MCC and control cell lines, CellTiter-Glo viability, 72 h; series mostly up to 46 µM. A digest of the protocol: as §1
The subject of a further assay is UISO. The description is as above. Conditions: MCC and control cell lines, CellTiter-Glo viability, 72 h; series mostly up to 46 µM. In a few lines: as §1
For the next assay, the system named is WaGa. The description is as above. Conditions: MCC and control cell lines, CellTiter-Glo viability, 72 h; series mostly up to 46 µM. In a few lines: as §1
The next assay deals with HeLa. Description: Primary qHTS to identify gynecologic anti-cancer compounds using libraries of approved drugs and bioactive compounds (AID 1345084). Note: nearly all actives have a fitted effect of over 55% in size. Conditions: Gynecologic cancer cell panel viability, ATPlite luminescence, 48 h; series mostly up to 57.5 µM. In a few lines: as §2
The test system of a further assay is JEG-3. The assay is described as above. Conditions: Gynecologic cancer cell panel viability, ATPlite luminescence, 48 h; series mostly up to 57.5 µM. In a few lines:
as §2

A further assay relates to OV90. The description is as above. Conditions: Gynecologic cancer cell panel viability, ATPlite luminescence, 48 h; series mostly up to 57.5 µM. A digest of the protocol: as §2
The next assay deals with PA-1. The description is as above. Conditions: Gynecologic cancer cell panel viability, ATPlite luminescence, 48 h; series mostly up to 57.5 µM. A digest of the protocol:
as §2

For another assay, the system named is Tov-21-G. Described as above. Conditions: Gynecologic cancer cell panel viability, ATPlite luminescence, 48 h; series mostly up to 57.5 µM. In a few lines: as §2
The test system of a further assay is Tov112D. Described as above. Conditions: Gynecologic cancer cell panel viability, ATPlite luminescence, 48 h; series mostly up to 57.5 µM. In a few lines: as §2
In another assay the test system is astro. Description: Drug repurposing screens with cells derived from glioblastoma tumor samples (AID 1345199). Note: nearly all actives have a fitted effect of over 40% in size. Conditions: viability, ATP luminescence, 48 h; series mostly up to 45.9 µM. A digest of the protocol: as §3
Where [2] appears, read: at 45.9 µM (top of the series), tumour line B.
[3] abbreviates: at 46.1 µM (top of the series), tumour line C.
Setting [4] is: at 45.9 µM (top of the series), tumour line D.

Records with an inconclusive call do not appear. A number with no mark means an inactive call. Active and inactive are the calls of the source. Calls come from the whole dose curve; as a rule, active = well fitted curve in the direction sought with a large enough effect; inconclusive = small, poorly fitted or top-dose-only effect, or another doubt; inactive = no such curve, though single readings can be large; an effect the other way counts as inactive or inconclusive.
% is set by controls: 0 for no effect and ±100 for the full control effect; potency is the fitted concentration of half-maximal effect.

For the compound `C#C[C@]1(O)CC[C@H]2[C@@H]3CCc4cc(O)ccc4[C@H]3CC[C@@]21C`, the Potency result with MCC-26, in the assay with C33A, in the assay on CAOV3, in the assay on CASKI, with Es-2 and with Hek293T was “inactive” throughout. Further, the Potency was 35.5 µM (active) in the assay with SKOV3 and 12.6 µM (active) in assay [1] (tumour line A). Besides, the activity, negative = cell killing in assay [1] (setting [2]) was -15.9%; in assay [1] (setting [3]), 2.3%.
Turning to `CNC(=O)c1c(I)c(NC(=O)CCCCC(=O)Nc2c(I)c(C(=O)O)c(I)c(C(=O)NC)c2I)c(I)c(C(=O)O)c1I`, the Potency entry with MKL-1, with MKL-2, in the assay on UISO, with WaGa, with C33A and with CASKI was “inactive” in each case. For the same compound, the Potency entry with Es-2, in the assay on HeLa, in the assay with Hek293T, with JEG-3, in the assay on OV90 and in the assay on PA-1 was “inactive” each time. In addition, the Potency result in the assay on SKOV3, with Tov-21-G and in the assay on Tov112D was “inactive” each time.
`Oc1c(Br)cc(Br)c2cccnc12`: the Potency with MKL-1 is 11.9 µM (active); in the assay with MKL-2, 4.22 µM (active); in the assay on UISO, 7.5 µM (active); in the assay with WaGa it was 11.9 µM (active). For the same compound, the Potency result in the assay on C33A, in the assay on CAOV3, in the assay with CASKI, in the assay on HeLa and with JEG-3 was “inactive” in each case.
On to `O=C(O)Cc1ccc(-c2ccccc2)cc1`, for which the Potency result with MKL-1, in the assay on MKL-2, in the assay with UISO, in the assay on WaGa, with C33A and with CASKI was “inactive” each time. Moreover, the Potency result with Es-2, in the assay on HeLa, in the assay on Hek293T, in the assay on JEG-3, in the assay with OV90 and in the assay with PA-1 was “inactive” throughout. Also, the Potency entry in the assay with SKOV3, with Tov-21-G, with Tov112D and in the assay with astro was “inactive” in each case. Moreover, the activity, negative = cell killing is 2.3% in [1] (at 20 µM (top of the series), tumour line C); -5.31% in assay [1] (at 21.2 µM (top of the series), tumour line B); -13.6% in [1] (at 21.2 µM (top of the series), tumour line D); -23.3% in assay [1] (at 21.3 µM (top of the series), tumour line A).
Consider `Cc1[nH]cnc1CN1CCc2c(c3ccccc3n2C)C1=O`, for which the Potency result in the assay with MKL-1, in the assay with MKL-2, in the assay on UISO, in the assay with WaGa, in the assay on C33A and in the assay with CASKI was “inactive” each time. In addition, the Potency result with Es-2, in the assay on HeLa, in the assay with Hek293T, in the assay on JEG-3, with PA-1 and with SKOV3 was “inactive” throughout. Further, the Potency entry with Tov-21-G, with Tov112D and in the assay on astro was “inactive” throughout. Moreover, the activity, negative = cell killing is -8.52% in assay [1] (setting [2]), -4.04% in [1] (setting [4]) and -28.6% in [1] (setting [3]). Besides, in [1] (tumour line A), the Potency is 10 µM (active).
For `CCCCCCCCCCCCCCCCCC(=O)O`, the Potency entry with MKL-1, in the assay on MKL-2, with UISO, in the assay on WaGa, in the assay on C33A and in the assay with CAOV3 was “inactive” each time. The Potency entry with CASKI, in the assay on Es-2, in the assay on HeLa, with Hek293T, in the assay on JEG-3 and in the assay on OV90 was “inactive” in each case. In addition, the Potency entry in the assay with PA-1, in the assay with SKOV3, with Tov-21-G and with Tov112D was “inactive” throughout. Further, the activity, negative = cell killing in assay [1] (setting [2]) was -6.65%; in assay [1] (setting [4]) it was -11.1%; in assay [1] (at 46 µM (top of the series), tumour line A), -19.5%; in [1] (setting [3]), -22.7%.
With `NCCO`, the Potency entry in the assay with MKL-1, with MKL-2, in the assay on UISO, with WaGa, with C33A and in the assay on CAOV3 was “inactive” in each case. Further, the Potency entry in the assay on CASKI, with Es-2, with HeLa, in the assay on Hek293T, in the assay with JEG-3 and in the assay with OV90 was “inactive” each time. Also, the Potency entry in the assay with PA-1, with Tov-21-G and in the assay on Tov112D was “inactive” throughout. Besides, the activity, negative = cell killing in assay [1] (at 91.6 µM (top of the series), tumour line B) is -4.71%; in assay [1] (at 91.6 µM (top of the series), tumour line D), -21.3%; in assay [1] (at 99.2 µM (top of the series), tumour line C), -29.9%.
